# Source: PubChem BioAssay
# Sampled rows, rich in hits. Any-hit rate of the full collection: about 4%.
# Peg3 prom inh = reduces Peg3 promoter-driven luciferase expression in HeLa; inhibition, % at 20 µM; 1.7% of 360,000 active; HeLa PEG-Prom luciferase reporter, luminescence, overnight;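 active = inhibition of at least 50% at 20 µM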
# TWEAK-Fn14 inh = blocks TWEAK-Fn14 interaction in a reporter cell assay | TWEAK-stimulated Fn14 reporter cells, luciferase luminescence, 8 h | inhibition, % at 10 µM | 2% of 360,000 active | AID 1159606; in the data active = inhibition above about 50%
# KKLEB tox = counter-screen for CF NF-kB inhibitors: cytotoxicity | KKLEB CF airway cells viability, ATPlite luminescence, overnight; hits give low values; cells stimulated with P. aeruginosa culture filtrate | activity change (cytotoxicity), % at 5 µM | 0.36% of 360,000 active | AID 602141;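 active = corrected activity change at or below -50% at 5 µM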
# TROY signal inh = blocks TROY-dependent signaling in reporter cells; Q293 LMP1-TROYcd NF-kB luciferase reporter, 4 h; inhibition, % at 10 µM; 0.98% of 360,000 active;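 active = compounds whose plate-normalised and pattern-corrected inhibition of the luciferase reporter signal at the single screening dose is 50% or more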
# HIF-2a inh = blocks HIF-2a reporter activity; 786-0 RCC cells HIF-2a reporter, luciferase luminescence, overnight; inhibition, % at 18.8 µM; 0.72% of 360,000 active;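 active = inhibition of the luminescence signal of 40% or more relative to plate controls, in a single-dose primary screen at 18.75 µM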
# CF NFkB inh = inhibitors of cystic fibrosis induced NF-kB; AID 588850; inhibition, % at 5 µM; 0.86% of 360,000 active; KKLEB NF-kB-GFP reporter, PAF-induced, GFP fluorescence overnight;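 active = at least 50% inhibition at 5 µM, scaled per plate between neutral and stimulator controls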;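 also: PAF is a Pseudomonas aeruginosa culture filtrate used as stimulus; plate controls were PAF-stimulated DMSO wells for no effect and unstimulated DMSO wells for full effect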
# Mdm2 MdmX conf = confirmation of inhibitors of human Mdm2/MdmX interaction, set 2. shares compounds with HIF-2a inh. SaOS-2 split-luciferase Mdm2/MdmX complementation, luminescence. inhibition, % at 8 µM. 99% of 740 active. AID 504601;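 active = mean inhibition of the luminescence signal across two replicates at or above 26 percent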
# HIF-2a conf = HIF-2a inhibition, single concentration confirmation; inhibition, % at 18.8 µM; 56% of 1,800 active; 786-0 RCC cells, HIF-2a luciferase reporter luminescence, overnight; shares compounds with HIF-2a inh;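 active = mean inhibition across four replicates of at least 40 percent at the single tested concentration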
# HIF-1a cs = counter-screen for HIF-2a inhibitors: HIF-1a inhibition in MiaPaCa-2 cells | shares compounds with HIF-2a inh | MiaPaCa-2 HIF-1a luciferase reporter, desferoxamine, overnight | inhibition, % at 18.8 µM | 72% of 1,800 active | AID 651589;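 active = mean inhibition of the reporter signal across four replicates at the single tested dose of 50% or more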
# * hit, by the source's call; x = no result shown.
SMILES,Peg3 prom inh,TWEAK-Fn14 inh,KKLEB tox,TROY signal inh,HIF-2a inh,CF NFkB inh,Mdm2 MdmX conf,HIF-2a conf,HIF-1a cs
COC(=O)C1=C(C(=O)OC)[C@@H]2N(C)c3ccccc3[C@@]23C[C@@H](C(=O)OC)N(C(=O)c2cccs2)C3=N1,36.3,25.2,-6.2,23.6,6.4,30.1,x,x,x
C#CCN(C[C@@H]1[C@@H](OC(=O)NCC2CCCCC2)[C@@H](OC(=O)NCC2CCCCC2)Cn2c(=O)ccc(=O)n21)S(=O)(=O)c1ccc(C)cc1,105.5*,106.9*,-96.6*,73.9*,96.7*,106.0*,x,99.3*,107.3*
O=C(CN1C(=O)c2ccccc2S1(=O)=O)c1ccccc1Cl,41.2,101.9*,-6.8,84.6*,48.4*,11.7,x,75.5*,67.8*
COc1ccc(N(/N=C2\Sc3ccccc3C2=O)C(C)=O)cc1,-238.5,1.8,-8.6,9.4,-232.4,5.8,x,x,x
CCN(CC)c1ccc2c(c1)oc(=O)c1c(Cl)cc(=O)oc12,100.6*,75.5*,-34.2,-44.4,92.8*,8.4,103.2*,x,x
CN(C)c1nc(C=C(C#N)C#N)c(Cl)n1-c1ccc(F)cc1,110.3*,71.8*,-96.4*,16.2,91.2*,85.6*,x,92.3*,92.1*
O=Cc1s/c(=N\S(=O)(=O)c2ccccc2)n(CCCCl)c1Cl,108.8*,96.2*,-68.8*,35.1,96.4*,89.3*,x,93.4*,101.7*
COCCn1c(C)cc(C2=NNC(=Nc3ccccc3F)SC2)c1C,6.0,105.4*,-4.0,89.4*,77.9*,0.4,80.0*,34.0,71.3*
O=C(O)c1ccc(Cl)c(S(=O)(=O)N2CCCC2)c1,8.2,-19.6,5.6,-7.6,41.4*,-7.7,x,1.4,1.4
CCC(C)N1CCC(Oc2ccc(C(=O)NCc3ccccn3)cc2)CC1 (configuration not stated),12.5,-4.7,1.3,8.3,11.9,-2.7,x,x,x
O=c1c2ccccc2cnn1CCOc1ccccc1,43.8,97.1*,3.1,71.8*,53.8*,-27.1,x,64.3*,70.5*
CCC(C)(C)C1CCC2(CC1)NC(=O)N(CC(=O)NC(C)CCc1ccccc1)C2=O (configuration not stated),14.6,5.4,-18.7,20.6,22.7,18.9,x,x,x
C/C(=N\NC(=S)Nc1cc(S(=O)(=O)N2CCOCC2)ccc1Cl)c1ccccc1F,52.6*,-9.7,-0.4,-9.0,70.1*,15.0,x,25.3,87.0*
Cc1ccc(Cn2ncc3c(N4CCN(C)CC4)ncnc32)cc1,16.8,12.6,-11.7,-9.3,5.0,6.2,x,x,x
Cc1ccc(OC(=O)N(C)C[C@H]2OCc3cn(nn3)CCCC(=O)N([C@H](C)CO)C[C@@H]2C)cc1,7.1,-9.7,1.1,-8.3,8.8,-7.5,x,x,x
COc1cc(NC(=O)c2cc3c(Cl)nc4ccccc4c3s2)cc(OC)c1OC,10.0,-1.0,-11.6,-5.5,9.2,-13.3,x,x,x
Cc1cccc(NC(=S)N2CCC(NC(=O)C3CCCCC3)CC2)c1,-7.0,31.9,-1.4,8.2,11.1,-0.9,x,x,x
O=C(/C=C/c1ccc(S(=O)(=O)N2CCOCC2)cc1)OCC(=O)c1ccc([N+](=O)[O-])cc1,8.6,-4.5,1.5,-3.2,-13.2,-11.9,x,x,x
CCc1nnc(NC(=O)c2nc(S(=O)(=O)Cc3ccc(C)cc3)ncc2Cl)s1,105.9*,95.3*,-82.5*,51.1*,49.9*,93.6*,103.0*,63.2*,107.5*
Cc1nc2cc(-c3cccc(F)c3)nn2c(C)c1CCC(=O)N1CCN(c2ccccn2)CC1,-36.6,-11.9,7.0,-15.9,72.0*,-11.8,x,81.0*,59.2*
